Hit rate of the full screen: of about 68,000 compounds, about 2,700 (4%) showed an effect of 50% or more. Many of the other results were omitted from the sample, so strong results are more common in it than they were.

This assay concerns Plasmodium berghei. As to the kind of experiment: Screen against P. berghei liver stage (PbLuc), transformed with Luciferase, at 2uM. Format: functional, HepG2. As to conditions: tested at 2 uM.
As for `COc1cccc(CN2CCOC(c3cnccn3)C2)c1F` (stereo not drawn), the INHIBITION was 4.47%. The same measure for `CCOc1ccc(C(=O)NCCCNc2ncccn2)cc1`: 50.59%; for `O=C(O)c1c(Cl)ncn1-c1ccccc1`: 19.33%; for `COCCN1CCC2(CC1)CC(N1CCOCC1)c1ccc(C)cc12` (stereo not drawn): 17.47%.

As for `Cc1ncsc1CN1CCn2c(COc3cccnc3)cnc2C1C` (stereo not drawn), the INHIBITION worked out at -48.36%. Consider `Cc1nn(C)cc1C(=O)N1CCC(CSc2ccccc2)C1` (stereo not drawn), for which the INHIBITION came out at 3.22%. Next, `CO[C@@H]1CCN(C(=O)Cc2ccc(F)cc2)[C@@H]1Cc1cccnc1`: -16.75%; `O=C(NCc1ccon1)c1c(F)cc(Br)cc1F`: 1.04%; `Cn1c(=O)[nH]c2cc(C(=O)OCC(F)F)ccc21`: -67.78%.

Turning to `COCC(C)(O)CNC(=O)c1cc(-c2cc(OC)ccc2OC)nn1C` (stereo not drawn), the INHIBITION was 10.91%. Regarding `CC(C)N1CC(NC(=O)c2ccc(Cl)s2)CC1=O` (stereo not drawn), the INHIBITION was -28.5%. With `CC(C)(C)C(CCO)NC(=O)Nc1ccncc1` (stereo not drawn), the INHIBITION was determined as 6.84%.

Take `Cc1cnn(C2CCCN(C(=O)c3cn(-c4ccccc4)nc3C)C2)c1` (stereo not drawn): the INHIBITION stood at 86.75%.

For the compound `CCC(O)CNc1nccc(-c2ccc(C)nc2C)n1` (stereo not drawn), the INHIBITION is on record as -23.27%. The same measure for `CN(Cc1cccs1)C(=O)c1ccc(=O)n(C)c1`: 7.67%; for `Cc1noc(C(C)N2CCN(c3ccc(C#N)cn3)CC2)n1` (stereo not drawn): 25.35%.

For `CC(C)(C)OC(=O)NCC1CCCCN1Cc1cccnc1` (stereo not drawn), the INHIBITION is given as 24.05%. The same measure for `Cc1cc(C)n2c(CCCNS(=O)(=O)c3ccc(F)cc3)nnc2n1`: 6.62%.

Consider `CCOc1cccc(NC(=O)Cc2cccc(O)c2)n1`, for which the INHIBITION came out at 0.51%. Consider `O=C(NCc1ccccc1)C1CN(c2ccccn2)CCO1` (stereo not drawn), for which the INHIBITION is listed as 82.2%.

Turning to `CC[C@H]1N(CC2CCOCC2)CCC[C@]12CCC(=O)N2`, the INHIBITION is recorded as 65.91%. The same measure for `CNC(=O)COc1cccc(CNCc2c(C)noc2C)c1`: -16.18%. As for `Cc1ccc(CNC(C)c2ccc3[nH]c(=O)[nH]c3c2)s1` (stereo not drawn), the INHIBITION is given as 74.87%. In the case of `CC(CNCC1(S(C)(=O)=O)CCOCC1)c1ccc(F)cc1` (stereo not drawn), the INHIBITION is 29.28%. In the case of `CN1CCC(c2nc3ccc(-c4ccccc4)cn3n2)CC1`, the INHIBITION is 54.56%. For `Cc1nccnc1CCC1COCCN1C(=O)CCc1c(C)noc1C` (stereo not drawn), the INHIBITION is -12.6%. On to `COc1cccc(OCC2CCCN(C(C)=O)C2)c1` (stereo not drawn), for which the INHIBITION is 12.91%. On to `CN(C)S(=O)(=O)N1CCCC(c2ccncn2)C1` (stereo not drawn), for which the INHIBITION is 31.98%. For `CC(c1nc(C2CC2)no1)N1CCN(Cc2nnc(C3CC3)o2)CC1` (stereo not drawn), the INHIBITION turned out to be 49.01%. The same measure for `Cc1nccc(C2CCCCN2Cc2cccc(F)c2)n1` (stereo not drawn): 94.5%; for `Cn1cc(C(=O)N[C@@H]2CN(Cc3ccoc3)[C@@H]3CCCO[C@@H]32)cn1`: -6.61%. For the compound `Cc1csc(CCNc2ccc(C#N)cn2)n1`, the INHIBITION was 20.29%. With `Cc1nn(C)c(N(C)C)c1CNCc1ccccc1Cn1cccn1`, the INHIBITION is -40.27%.

On to `CCOc1cc(CN(C)Cc2ccccc2)ccc1OC(F)F`, for which the INHIBITION amounted to -5.59%.

Consider `Cc1cnc(CN(Cc2ccc(C#N)cc2F)C2CCN(C)C2)o1` (stereo not drawn), for which the INHIBITION is recorded as 60.84%. Consider `O=C(NCCc1cscn1)c1coc(CN2CCOCC2)c1`, for which the INHIBITION came out at -0.28%. Consider `Cc1cc(C)n(C2CCCN(C(=O)CCNS(C)(=O)=O)C2)n1` (stereo not drawn), for which the INHIBITION was determined as 15.31%. As to `Cc1ccc([C@@H]2CN(C(=O)c3cc(C)no3)C[C@H]2NC(=O)C2CC2)cc1`, the INHIBITION came out at 0.94%. For `OC1(CN2CCC(Oc3cccnc3)CC2)CNCCOC1` (stereo not drawn), the INHIBITION is listed as 3.58%. The same measure for `O=C1N(Cc2ccccc2F)CCCC12CCN(C1CCSCC1)C2` (stereo not drawn): 11.26%; for `CC(C)c1nn(C)c(Cl)c1CNC1CCOc2ccccc21` (stereo not drawn): -14.17%. In the case of `COc1ccccc1CC(=O)NC1CCCc2cn[nH]c21` (stereo not drawn), the INHIBITION is given as -1.29%.

Consider `COc1ccc(C(C)NC(=O)Nc2nnc(C)s2)c(OC)c1` (stereo not drawn), for which the INHIBITION was determined as 58.69%. As to `O=C(C1CCCCC1)N1CC2(CCNCC2)C1`, the INHIBITION was found to be 27.1%.

For `COc1ccc(C2=Nn3c(CCCN)nnc3-c3ccccc3C2)cc1`, the INHIBITION was 6.9%.

For the compound `COCCNc1c(-c2ccc(C)cc2)c(=O)c1=O`, the INHIBITION is reported as -21.29%. Consider `O=C(NCC1CCOC1)c1csc(-c2ccc(Cl)cc2)n1` (stereo not drawn), for which the INHIBITION is reported as 5.09%. For the compound `O=C(c1ccc(-n2cnnc2)cc1)N1CCCC(n2ccnc2)C1` (stereo not drawn), the INHIBITION was determined as 56.02%. `COc1ccc2c(c1)sc(=NC(=O)CSCC(=O)Nc1nccs1)n2C`: the INHIBITION was determined as 54.16%.

As to `Cc1cccc(C(=O)NCc2ccnc(N(C)C)c2)n1`, the INHIBITION stood at -11.1%. Turning to `CCCn1nc(C)c(CNC(=O)C2COc3c(cccc3OC)C2)c1C` (stereo not drawn), the INHIBITION is 18.57%. On to `Cc1ccc(NC2CCN(C(=O)c3nccc4ccccc34)CC2)nn1`, for which the INHIBITION is -27.5%. `CCC(C)(C)NC(=O)Cn1nnc(CN(C)C(=O)c2ccccc2)n1`: the INHIBITION was 2.49%.
